Measurements taken from PubChem BioAssay.
Activity calls are given as the source filed them. Unless noted, no rule for the calls is given here.

Columns and labels:
[1] = HepG2 liver cancer cell viability effects, profiling panel, resazurin fluorescence, 24 h, PK04 Diversity Set (AID 1172); conditions: higher = more signal
[2] = basal S. cerevisiae growth modulation, no modifier, primary screen, OD600, strain BY4716, 24 h, basal condition (AID 1173); conditions: OD600, 24 h, higher = more signal, called active from +8 up or from −8 down
[3] = MM1S myeloma cell viability, profiling panel, resazurin fluorescence, basal, 24 h, PK04 Diversity Set (AID 1174); conditions: higher = more signal, called active from +8 up or from −8 down;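 also: MM1S multiple myeloma cell line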
[4] = target: Dihydroorotate dehydrogenase (quinone), mitochondrial (Plasmodium falciparum (isolate 3D7)) (UniProt Q08210); test: PfDHODH enzyme inhibitors, primary screen, biochemical, C-terminal His tag, absorbance 600 nm (AID 1175); conditions: DCIP absorbance 600 nm, higher = more signal, called active from +8 up or from −8 down;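 also: recombinant parasite enzyme with a five histidine tag at its C terminus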
Sequence of Dihydroorotate dehydrogenase (quinone), mitochondrial (Plasmodium falciparum (isolate 3D7)) (Q08210 whole entry, looked up): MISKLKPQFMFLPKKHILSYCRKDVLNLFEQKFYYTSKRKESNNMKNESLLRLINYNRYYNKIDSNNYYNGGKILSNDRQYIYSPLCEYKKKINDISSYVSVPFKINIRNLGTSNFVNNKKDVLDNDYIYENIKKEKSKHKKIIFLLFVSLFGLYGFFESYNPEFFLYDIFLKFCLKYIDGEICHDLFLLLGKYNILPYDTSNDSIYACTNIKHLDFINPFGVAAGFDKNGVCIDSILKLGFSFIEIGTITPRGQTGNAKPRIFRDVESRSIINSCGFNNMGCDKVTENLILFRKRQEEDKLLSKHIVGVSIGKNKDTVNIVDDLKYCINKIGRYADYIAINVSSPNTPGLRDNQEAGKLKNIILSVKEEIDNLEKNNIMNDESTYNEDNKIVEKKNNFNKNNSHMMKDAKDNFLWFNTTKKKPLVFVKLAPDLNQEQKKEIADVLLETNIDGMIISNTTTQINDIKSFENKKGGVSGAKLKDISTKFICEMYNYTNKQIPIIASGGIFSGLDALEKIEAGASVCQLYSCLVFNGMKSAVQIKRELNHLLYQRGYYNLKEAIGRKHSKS

[5] = P. aeruginosa biofilm formation inhibitors, primary screen, strain PAO1, LB-PBS medium, absorbance 600 nm (AID 1176); conditions: P. aeruginosa PAO1 growth/biofilm, A600, 12 h; higher = more signal
[6] = S. cerevisiae RM11-1a growth modifiers, primary screen, strain RM11-1a, OD600, basal, 24 h (AID 1177); conditions: OD600, 24 h, higher = more signal, called active from +8 up or from −8 down;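 also: cultures grown under basal conditions with no added stressor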
[7] = E. coli acrAB mutant growth effects, primary screen, E. coli filamentation inducers, strain DRC39, OD650, 24 h (AID 1178); conditions: higher = more signal, called active from +8 up or from −8 down;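 also: growth measured as culture turbidity by optical density at 650 nm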
[8] = E. coli acrAB mutant growth effects, primary screen, E. coli filamentation inducers, strain DRC39, OD650, 48 h (AID 1179);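 also: screen aims at cell division blockers that make cells filament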; conditions: E. coli DRC39 delta-acrAB growth, higher = more signal, called active from +8 up or from −8 down
[9] = RPMI8226 myeloma cell viability, profiling panel, resazurin fluorescence, basal, 24 h, PK04 Diversity Set (AID 1180); conditions: higher = more signal;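 also: RPMI8826 multiple myeloma cell line at 5000 cells per well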
[10] = target: E3 ubiquitin-protein ligase XIAP (Homo sapiens) (UniProt P98170); test: XIAP binders, primary screen, biophysical, small-molecule microarray, fluorescence 635 nm (AID 1181); conditions: small-molecule microarray binding, higher = more signal;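 also: score merges 667 nm emission and signal to noise over triplicate slides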
Sequence of E3 ubiquitin-protein ligase XIAP (Homo sapiens) (P98170 whole entry, looked up): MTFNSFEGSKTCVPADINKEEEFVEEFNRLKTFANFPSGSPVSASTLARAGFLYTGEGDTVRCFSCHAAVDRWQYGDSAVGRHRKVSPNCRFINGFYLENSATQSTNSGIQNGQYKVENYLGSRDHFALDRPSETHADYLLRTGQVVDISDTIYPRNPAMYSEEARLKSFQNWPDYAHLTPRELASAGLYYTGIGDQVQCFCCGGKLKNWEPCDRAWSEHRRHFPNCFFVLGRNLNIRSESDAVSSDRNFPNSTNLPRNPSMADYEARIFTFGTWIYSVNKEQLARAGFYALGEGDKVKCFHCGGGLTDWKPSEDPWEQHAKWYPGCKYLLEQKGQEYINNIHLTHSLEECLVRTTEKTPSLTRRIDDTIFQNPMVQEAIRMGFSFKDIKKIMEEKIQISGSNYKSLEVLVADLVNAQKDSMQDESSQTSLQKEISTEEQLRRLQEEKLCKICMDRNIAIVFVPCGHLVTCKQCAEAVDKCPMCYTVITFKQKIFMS

[11] = system: XIP peptide (Xip251-270) binding; test: small-molecule binders of XIP peptide, primary screen, biochemical, small-molecule microarray, fluorescence 635/667 nm, 0.1 µg/mL protein (AID 1182); conditions: fluorescent protein binding, 635 nm, higher = more signal, called active from +8 up or from −8 down
XIP peptide (Xip251-270) = test: small-molecule binders of XIP peptide, primary screen, biochemical, small-molecule microarray, fluorescence 635/667 nm, 0.5 µg/mL protein (AID 1183); conditions: small-molecule microarray binding, fluorescence 635 nm; higher = more signal
[12] = Plasmodium falciparum growth inhibition, primary screen, strain 3D7, DAPI fluorescence, 100 nL (AID 1184);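 also: parasites grown inside human red blood cells in medium with human serum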; conditions: P. falciparum 3D7 growth, 3 d, higher = more signal
[13] = target: Homeobox protein Hox-A13 (Mus musculus) (UniProt Q62424); test: inhibitors of HoxA13-DNA binding, primary screen, biochemical, fluorescence polarization, labeled oligonucleotide (AID 1185); conditions: 15 min, higher = more signal, called active from +8 up or from −8 down
Sequence of Homeobox protein Hox-A13 (Mus musculus) (Q62424 whole entry, looked up): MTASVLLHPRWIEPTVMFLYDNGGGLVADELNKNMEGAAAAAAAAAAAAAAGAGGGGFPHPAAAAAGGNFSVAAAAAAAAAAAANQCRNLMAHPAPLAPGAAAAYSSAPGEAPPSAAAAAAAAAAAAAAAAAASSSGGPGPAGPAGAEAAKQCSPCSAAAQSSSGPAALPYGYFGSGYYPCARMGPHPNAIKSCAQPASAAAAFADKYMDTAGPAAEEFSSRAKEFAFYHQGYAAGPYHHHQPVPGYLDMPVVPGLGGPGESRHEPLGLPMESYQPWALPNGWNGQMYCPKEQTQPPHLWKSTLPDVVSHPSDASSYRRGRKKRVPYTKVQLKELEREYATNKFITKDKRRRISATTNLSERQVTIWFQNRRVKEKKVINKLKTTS

[14] = inhibitors of hydroxyurea-induced Chk1 phosphorylation, primary screen, imaging, HeLa, phospho-Chk1 antibody, percent positive cells (AID 1186); conditions: hydroxyurea-induced phospho-Chk1 immunofluorescence imaging, higher = more signal
[15] = inhibitors of hydroxyurea-induced Chk1 phosphorylation, primary screen, imaging, HeLa, phospho-Chk1 nuclear intensity (AID 1187); conditions: hydroxyurea-induced phospho-Chk1 immunofluorescence imaging, higher = more signal

Row | SMILES | z-score [1] | z-score [2] | z-score [3] | composite z-score [4] | z-score [5] | z-score [6] | z-score [7] | z-score [8] | z-score [9] | composite z-score [10] | composite z-score [11] | composite z-score (XIP peptide (Xip251-270)) | z-score [12] | z-score [13] | z-score [14] | z-score [15]
1 | CC(C)C(=C=CC[C@@H](O)c1ccc(OCCO)cc1)CCO | 1 | -3.28 (inactive) | 1.21 (inactive) | -2.88 (inactive) | 0.13 (inactive) | -1.17 (inactive) | 1.61 (inactive) | 1.52 (inactive) | 1.52 | -0.0645 | 0.308 (inactive) | 0.222 | -2.09 | -2.38 (inactive) | -0.201 (inactive) | 1.37 (inactive)
2 | N#Cc1ccc(C(O)C2C=CC3C(=O)N(c4ccccc4)C(=O)C3N2Nc2ccc([N+](=O)[O-])cc2)cc1 (centres undefined) | -0.298 | -0.0292 (inactive) | -0.291 (inactive) | 0.154 (inactive) | 1.01 (inactive) | -0.114 (inactive) | -1.15 (inactive) | -0.224 (inactive) | -0.783 | -0.162 | 1.04 (inactive) | 0.807 | -1.84 | -4.34 (inactive) | -0.138 (inactive) | -1.24 (inactive)
3 | C=C(COC)C(=O)CC[C@@H](OC(=O)c1cccnc1)c1cccc(OCCO)c1 | 0.312 | 0.798 (inactive) | -0.857 (inactive) | -0.289 (inactive) | 0.543 (inactive) | 0.544 (inactive) | 1.16 (inactive) | 0.927 (inactive) | -2.55 | -0.162 | -0.209 (inactive) | 0.617 | -2.53 | -4.51 (inactive) | -0.494 (inactive) | 2.22 (inactive)
4 | CN1C(=O)[C@]2(CCC(=O)OC(C)(C)C)N=C(c3ccc(OCCCO)cc3)O[C@@H]2c2ccccc21 | 0.476 | 0.997 (inactive) | -1.67 (inactive) | 0.42 (inactive) | -0.441 (inactive) | 1.09 (inactive) | 1.01 (inactive) | 0.679 (inactive) | -1.56 | 0.312 | 0.0974 (inactive) | 0.654 | -1.56 | -5.26 (inactive) | -0.0356 (inactive) | 0.25 (inactive)
5 | CC(C)CNC(=O)[C@@]1(C)c2ccccc2C(=O)N(Cc2cc(F)cc(C(F)(F)F)c2)[C@H]1c1ccc(CO)cc1 | -0.201 | -0.3 (inactive) | 0.919 (inactive) | -0.0555 (inactive) | 1.22 (inactive) | -0.167 (inactive) | 0.167 (inactive) | 0.137 (inactive) | 0.489 | -0.208 | 2.74 (inactive) | 0.467 | -0.586 | -3.51 (inactive) | -0.143 (inactive) | 0.0394 (inactive)
6 | COC(=O)[C@]1(CO)N=C(c2ccc(OCCCO)cc2)O[C@@H]1c1ccccc1CN=[N+]=[N-] | -0.318 | 0.443 (inactive) | -0.529 (inactive) | 0.415 (inactive) | -0.677 (inactive) | -0.299 (inactive) | -0.246 (inactive) | 0.321 (inactive) | -0.15 | -0.21 | 0.495 (inactive) | -0.116 | -0.217 | -5 (inactive) | -0.33 (inactive) | -0.658 (inactive)
7 | CC(c1ccccc1)C(O)C1C=CC2C(=O)N(c3ccccc3)C(=O)C2N1Nc1ccc(C#N)cc1 (centres undefined) | 0.142 | -0.0091 (inactive) | -1.24 (inactive) | -0.0432 (inactive) | 0.695 (inactive) | -0.977 (inactive) | 1.07 (inactive) | 1.83 (inactive) | -0.008 | 0.332 | 0.235 (inactive) | 0.784 | 0.526 | -1.21 (inactive) | -0.325 (inactive) | 0.313 (inactive)
8 | C=CCC(OC(C)=O)[C@@H]1[C@@H](N(Cc2cc3ccccc3o2)C(=O)Cc2ccc(OC)cc2)c2cc(OCCCO)ccc2N1C(=O)Cc1ccc(OC)cc1 (some centres undefined) | -1.28 | -1.01 (inactive) | -0.0297 (inactive) | 0.707 (inactive) | 0.198 (inactive) | -0.133 (inactive) | -0.184 (inactive) | -0.578 (inactive) | -0.561 | 0.0345 | 0.394 (inactive) | -0.503 | -1.96 | -2.81 (inactive) | 0.954 (inactive) | 0.799 (inactive)
9 | CC(=O)NCCCC[C@@H]1NC(=O)[C@H]2C[C@@H](C(=O)NCCCCCC[N+](C)(C)C)[C@@H](c3ccc(O)cc3)N2C1=O | 0.387 | -0.0177 (inactive) | 0.319 (inactive) | -1.03 (inactive) | 0.519 (inactive) | -0.533 (inactive) | -0.04 (inactive) | -0.63 (inactive) | -0.0771 | -0.0062 | 0.265 (inactive) | 0.883 | -0.0467 | -2.81 (inactive) | -0.207 (inactive) | 0.0348 (inactive)
10 | C[N+](C)(C)CCCC[C@@H]1NC(=O)[C@H]2C[C@@H](C(=O)NCCCCCNC(=O)CS)[C@@H](c3ccc(O)cc3)N2C1=O | -0.532 | -0.905 (inactive) | 0.469 (inactive) | -1.3 (inactive) | 0.82 (inactive) | -2.28 (inactive) | 0.902 (inactive) | 1.33 (inactive) | -0.178 | -0.216 | 0.949 (inactive) | 0.696 | -0.0941 | -0.677 (inactive) | 0.0225 (inactive) | 0.579 (inactive)
11 | C=CCOC(=O)[C@H]1[C@@H]2C(=O)O[C@@H](c3ccccc3)[C@@H](c3ccccc3)N2[C@@H](c2ccc(OCCOC(=O)[C@@H]3C[C@@H]4C(=O)N[C@@H](CC(C)C)C(=O)N4[C@@H]3c3ccc(O)cc3)cc2)[C@]12C(=O)Nc1ccc(I)cc12 | -1.11 | 0.637 (inactive) | -0.0917 (inactive) | -1.41 (inactive) | 2.94 (inactive) | -0.628 (inactive) | 0.214 (inactive) | 1.3 (inactive) | 0.518 | -0.0232 | 1.47 (inactive) | 0.788 | -1.79 | 0.999 (inactive) | -0.654 (inactive) | 0.112 (inactive)
12 | CCN(CC)c1ccc(N2CC=CC34O[C@@H]5C=CCOC(=O)[C@@H]5[C@H]3C(=O)N(CCO)[C@@H]4C2=O)cc1 (some centres undefined) | 0.534 | -0.0592 (inactive) | 0.762 (inactive) | -0.675 (inactive) | -0.978 (inactive) | 0.964 (inactive) | 1.15 (inactive) | 1.36 (inactive) | 0.828 | 0.147 | -0.228 (inactive) | -1.29 | 0.738 | -4.9 (inactive) | -0.52 (inactive) | -0.456 (inactive)
13 | CC(C)C[C@@H]1NC(=O)[C@H]2C[C@@H](C(=O)NCCCCCNC(=O)CS)[C@@H](c3ccc(O)cc3)N2C1=O | -2.15 | 0.131 (inactive) | -0.297 (inactive) | 0.204 (inactive) | 0.767 (inactive) | 0.665 (inactive) | -0.117 (inactive) | -0.942 (inactive) | -0.57 | -0.0577 | 0.563 (inactive) | 0.692 | -0.92 | -3.85 (inactive) | -0.37 (inactive) | -0.291 (inactive)
14 | C=C(C(=O)CC[C@@H](OC(C)=O)c1cccc(OCCO)c1)C(C)C | -1.1 | -1.03 (inactive) | -0.353 (inactive) | -0.842 (inactive) | 0.26 (inactive) | 1.11 (inactive) | -1.29 (inactive) | -1.06 (inactive) | 0.173 | 0.686 | 0.723 (inactive) | 0.436 | -1.01 | -4.41 (inactive) | -0.0088 (inactive) | 0.158 (inactive)
15 | CCOC(=O)C[C@H]1[C@H](OC(=O)c2cc3ccccc3oc2=O)[C@@H](NC(=O)C2CCCCC2)c2cc(OCCCO)ccc2N1C(=O)Cc1ccc(OC)cc1 | -0.715 | 0.0323 (inactive) | -0.176 (inactive) | 0.427 (inactive) | -0.234 (inactive) | -0.0196 (inactive) | -0.825 (inactive) | -1.1 (inactive) | -0.986 | 0.214 | 0.0512 (inactive) | 0.0439 | -0.565 | -4.22 (inactive) | 0.521 (inactive) | -0.306 (inactive)
16 | CC(=O)n1cc(C(O)C2C=CC3C(=O)N(c4ccccc4)C(=O)C3N2Nc2ccccc2F)c2ccccc21 (centres undefined) | 0.68 | -1.34 (inactive) | -0.223 (inactive) | -0.349 (inactive) | 1.54 (inactive) | -0.86 (inactive) | 0.8 (inactive) | 0.86 (inactive) | 0.0072 | 0.439 | 0.0433 (inactive) | 0.752 | -0.153 | -4.01 (inactive) | -0.0566 (inactive) | 0.153 (inactive)
17 | O=C1OCCC=C[C@H]2OC34C=CCN(c5ccc(Cl)cc5)C(=O)[C@H]3N(CCO)C(=O)[C@@H]4C12 (some centres undefined) | 0.545 | 0.204 (inactive) | 0.221 (inactive) | -1.45 (inactive) | -0.317 (inactive) | 0.132 (inactive) | -0.947 (inactive) | -1.04 (inactive) | -0.202 | -0.31 | -0.379 (inactive) | 0.561 | -0.136 | -5.37 (inactive) | -0.399 (inactive) | -0.576 (inactive)
18 | CCOC(=O)C1=C[C@@H](C(C)(C)C)N(S(=O)(=O)c2ccc(C)cc2)[C@H]1c1ccccc1Cl | -0.421 | 1.51 (inactive) | -0.763 (inactive) | 0.0477 (inactive) | 0.188 (inactive) | 1.73 (inactive) | -0.544 (inactive) | -0.468 (inactive) | -1.74 | 0.227 | 0.646 (inactive) | 0.705 | -1.65 | 0.649 (inactive) | 0.271 (inactive) | -0.0709 (inactive)
19 | CCCCC(=C=CC[C@@H](O)c1ccc(OCCO)cc1)C[C@@H](O)c1ccccn1 | -0.517 | -1.12 (inactive) | -0.769 (inactive) | -8.71 (active) | 0.932 (inactive) | 0.43 (inactive) | 0.753 (inactive) | 0.239 (inactive) | -0.541 | 0.133 | 0.0856 (inactive) | -0.24 | -0.979 | -5.87 (inactive) | 0.784 (inactive) | 0.744 (inactive)
